Screen size: about 300,000 compounds; about 2,300 (0.77%) were called active.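 Rule for the calls: active = mean activation of at least 80% with every replicate also reaching 80%; inconclusive = mean reaches 80% but some replicate falls short; inactive = the rest.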 Many of the other results were omitted from the sample, so actives are more common in it than they were.
Assay: activators of MITF-driven TRPM1 promoter reporter, primary screen, cell-based, SK-MEL-5, luciferase, single point (AID 588334);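 note: 0% = neutral control wells and 100% = parthenolide positive control wells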
Conditions: SK-MEL-5 TRPM1-promoter luciferase, 24 h; at 12.5 µM; stronger effect = higher value; % of positive control, neutral wells = 0

With CCCCNc1c(-c2ccc(OC)c(Sc3ccc(OC)cc3)c2)nc2ccc(Cl)cn12 as the compound, how does the activation read?
The activation was 4.02% (inactive).

With O=C(O)c1ccc(S(=O)(=O)c2ccccc2)s1 as the compound, how does the activation read?
Its activation is -11% (inactive).

Which activation does the source give for N#CC(=C1SC=CS1)c1nc(-c2ccccc2)cs1 here?
The activation was 47.6% (inactive).

With CCOc1ccccc1/C=N/Nc1nc2ccccc2o1 as the compound, how does the activation read?
The activation was 13.3% (inactive).

Which activation does the source give for CCCCn1nc(C(=O)N2CCc3ccccc32)c2ccccc2c1=O here?
Its activation is -15.9% (inactive).

With Cc1ccc(NC(=O)Nc2ccc3oc(C)nc3c2)cc1 as the compound, how does the activation read?
The activation was 92.6% (active).

For COc1ccccc1N(CC(=O)Nc1ccc(C)cc1Cl)S(=O)(=O)c1cccs1, which activation is on record?
Its activation is -4.34% (inactive).

For CCN(CC)c1ccc(C(=O)OCC(=O)c2ccco2)cc1, which activation is on record?
The activation was 83.2% (active).

With COc1ccc([C@H]2CC(=O)C=C(/C=C/c3ccccc3)C2)cc1 as the compound, how does the activation read?
The activation was 84.7% (active).

Which activation does the source give for S=C(Nc1ccccc1)Nc1ccc2ccccc2c1 here?
The activation was 1.98% (inactive).

For CC(C)C[C@H]1CN([C@@H](CC(C)C)CN2CCC[C@@H]2CN2C(=O)C(=O)NC[C@@H]2Cc2ccccc2)C(=O)C(=O)N1CCc1ccccc1, which activation is on record?
Its activation is 2.67% (inactive).

For Cc1cc([N+](=O)[O-])ccc1NS(=O)(=O)c1ccccc1, which activation is on record?
The activation was 6.15% (inactive).

For Cc1ccc2nc(N3CCN(C(=O)c4ccco4)CC3)sc2c1, which activation is on record?
The activation was 103% (active).

For COc1ccc(CNc2nc(NCc3ccc(OC)cc3)c3ncn(C4CCCC4)c3n2)cc1, which activation is on record?
The activation was -22% (inactive).

Which activation does the source give for O=C(CC(=O)c1cccnc1)c1ccccc1 here?
Its activation is 48% (inactive).

For Cc1ccc(Nc2c(O)nc[nH]c2=O)cc1C, which activation is on record?
Its activation is -6.95% (inactive).

With O=C(NNC(=S)NC1CCCCC1)c1ccccc1Cl as the compound, how does the activation read?
The activation was 9.14% (inactive).

With COc1ccc(NC(=O)Nc2ccc3nsnc3c2)cc1 as the compound, how does the activation read?
Its activation is 92.9% (active).

With CC(C#N)OC(=O)c1cccnc1SCC(=O)Nc1ccc2c(c1)OCO2 (centres undefined) as the compound, how does the activation read?
Its activation is -11.6% (inactive).

Which activation does the source give for COc1ccc(/C=N/Nc2nc3ccccc3o2)cc1OC here?
Its activation is 56.1% (inactive).

For CC(=O)OCC1(O)CC23CCC4c5ccoc5CCC4(C)C2CCC1C3 (centres undefined), which activation is on record?
Its activation is -8.62% (inactive).

Which activation does the source give for CCCSc1ccc([C@H]2N[C@@](Cc3ccccc3)(C(=O)OC)[C@H]3C(=O)N(C)C(=O)[C@@H]23)cc1 here?
The activation was 1.47% (inactive).

Which activation does the source give for COc1ccc(S(=O)(=O)N2CCc3ccccc32)cc1C(=O)Nc1cc(S(C)(=O)=O)ccc1Cl here?
The activation was -34% (inactive).

Which activation does the source give for C[C@]12c3[nH]c4ccc(Cl)cc4c3CCN1C(=O)[C@@H](CC(=O)NCCCn1ccnc1)C[C@@H]2C(=O)N1CCOCC1 here?
Its activation is 13.5% (inactive).

Which activation does the source give for COc1ccccc1-c1nnc2n1N=C(c1ccc(OC(F)F)c(OCC3CC3)c1)CS2 here?
The activation was 3.16% (inactive).

For COC(=O)Cc1[nH]n(-c2nc3ccccc3s2)c(=O)c1C(C)=Nc1ccc(OC)cc1, which activation is on record?
The activation was -94.9% (inactive).

For O=S(=O)(Nc1ccc2ccccc2c1)N1CCCCC1, which activation is on record?
The activation was 3.28% (inactive).

With Cc1nc(NC(=O)c2ccc3c(c2)OCCO3)ccc1Br as the compound, how does the activation read?
Its activation is 122% (active).

For Cc1ccc2cc(/C=N/NC(=O)[C@@H]3CCCN3)c(Cl)nc2c1, which activation is on record?
The activation was 19.1% (inactive).

With O=C(Nc1nc(-c2ccc(-c3ccccc3)cc2)cs1)c1cnccn1 as the compound, how does the activation read?
Its activation is 1.68% (inactive).

Which activation does the source give for COc1ccc(C(=O)NC(=S)NC2CCCCC2)cc1 here?
The activation was 73.7% (inactive).

Which activation does the source give for Cc1c(NS(=O)(=O)c2cccc(C(=O)Nc3ccc(SC(F)F)cc3)c2)c(=O)n(-c2ccccc2)n1C here?
The activation was -11% (inactive).

For Cc1c(NC(=O)c2cc(-c3ccc(Br)cc3)on2)c(=O)n(-c2ccccc2)n1C, which activation is on record?
The activation was 6.12% (inactive).

Which activation does the source give for CC(=O)OC1CCC2C3CCC4=C(CC(F)C(=O)C4)C3CCC12C (centres undefined) here?
The activation was 0.663% (inactive).

Which activation does the source give for NC(=O)c1ncn([C@@H]2O[C@H](CNCc3cnc(N4CCOCC4)s3)[C@@H](O)[C@H]2O)n1 here?
The activation was -0.075% (inactive).

Which activation does the source give for C=CCn1c(SCc2c(C)noc2C)nc2sc3c(c2c1=O)CCC(C)C3 (centres undefined) here?
The activation was -11.8% (inactive).

For CCCCNCCS(=O)(=O)NCc1ccccc1, which activation is on record?
Its activation is 11.7% (inactive).

Which activation does the source give for C=CCC[C@H](Cc1ccc(F)cc1)C(=O)OC[C@@H](NC(=O)[C@@H](CC=C)CC(=O)N[C@H](CO)Cc1ccccc1)C(C)(C)C here?
The activation was -0.905% (inactive).

With FC(F)(F)c1ccnc(Oc2ccc(C3=NCCS3)cc2)c1 as the compound, how does the activation read?
Its activation is 102% (active).

Which activation does the source give for O=C(Nc1cccc(F)c1)NC1CCCCCCC1 here?
The activation was 119% (active).

Which activation does the source give for COc1ccc(C(=S)Nc2ccccc2)cc1 here?
The activation was 33.5% (inactive).

For CN(C)c1cc[n+](Cc2ccccc2)cc1, which activation is on record?
The activation was -11.3% (inactive).

For Oc1ccc(-c2nc3ccccc3nc2-c2ccc(O)cc2O)c(O)c1, which activation is on record?
Its activation is -29.5% (inactive).

For CCOc1ccc(/C=C(/C#N)c2nnc(N3CCOCC3)n2-c2ccccc2)cc1OC, which activation is on record?
The activation was -2.3% (inactive).

For CC(C)c1ccc(/C=C/C(=O)NNC(=O)c2cccnc2)cc1, which activation is on record?
Its activation is 9.02% (inactive).

With O=C(Nc1c(Br)cc2c(c1Br)Cc1cc([N+](=O)[O-])ccc1-2)C(Cl)Cl as the compound, how does the activation read?
Its activation is -16.6% (inactive).

Which activation does the source give for COc1cc(C(=O)OCC(=O)NC23CC4CC(CC(C4)C2)C3)cc(OC)c1OC here?
Its activation is -3.15% (inactive).

For Cc1cc(NC(=O)C(C)SCC(=O)Nc2cccc(S(=O)(=O)N3CCCCCC3)c2)no1 (centres undefined), which activation is on record?
The activation was -15.9% (inactive).

With Oc1cccc(/C=N/Nc2ccc(Cl)nn2)c1O as the compound, how does the activation read?
The activation was -6.43% (inactive).

With Cc1ccc(-c2csc(NC3OC(=O)c4ccccc43)n2)cc1 (centres undefined) as the compound, how does the activation read?
Its activation is -32.1% (inactive).

Which activation does the source give for CCCc1nc(SCC(=O)Nc2ccc(S(=O)(=O)N(C)C)cc2)c2ccccc2n1 here?
Its activation is -0.188% (inactive).

Which activation does the source give for COc1ccccc1OCCCC(=O)Nc1ccc2c(c1)OCCO2 here?
Its activation is 24.7% (inactive).

For Cc1sc(NC(=O)c2ccc3ncsc3c2)c(C(N)=O)c1C, which activation is on record?
The activation was 103% (active).

With Cc1cc(CN(C)C(=O)c2cc(COc3ccc(C)c(C)c3)on2)n[nH]1 as the compound, how does the activation read?
The activation was 11.7% (inactive).

With O=C(Cc1ccc(Cl)cc1)c1ccccc1 as the compound, how does the activation read?
Its activation is 89.3% (active).

With Cc1ccc(NC(=O)C2CCC(C(C)(C)C)CC2)cc1S(=O)(=O)N1CCOCC1 (centres undefined) as the compound, how does the activation read?
The activation was -5.55% (inactive).

With CN(c1ccccc1)S(=O)(=O)c1cc(C(=O)N2CCN(c3ncccn3)CC2)ccc1Cl as the compound, how does the activation read?
The activation was -2.71% (inactive).

Which activation does the source give for O=C(NC1=NCCS1)c1ccc(Cl)s1 here?
Its activation is 121% (active).

For CC(=O)NS(=O)(=O)c1ccc(NC(=O)C2C3C=CC(C3)C2C(=O)O)cc1 (centres undefined), which activation is on record?
Its activation is -12.7% (inactive).

For CCOc1ccc(C(=O)Nc2ccncc2)cc1, which activation is on record?
The activation was 41.4% (inactive).

Which activation does the source give for COC(=O)CSc1nc(C)c2ccc(OC)cc2n1 here?
The activation was 16.3% (inactive).

With CSc1ccccc1OCc1cc(C(=O)N2C[C@H]3CC[C@H]2C3)no1 as the compound, how does the activation read?
The activation was 91.7% (active).

Which activation does the source give for COC(=O)c1cn(CC(=O)NCc2cccs2)c2ccccc12 here?
Its activation is 81.5% (active).

Which activation does the source give for COc1ccc(-c2nc3cc(C)ccn3c2NC2CCCCC2)cc1SC1CCCCC1 here?
The activation was 7.59% (inactive).

Which activation does the source give for Cc1ccc(NN=C2C(=O)OC(C)(C)OC2=O)c(C)c1 here?
The activation was 120% (active).

With CN(CCc1ccccc1)C(=O)c1cccc(NC(=O)Cc2cccc(NC(=O)C3CCCN(C(=O)CCc4ccccc4)C3)c2)c1 (centres undefined) as the compound, how does the activation read?
Its activation is -13.3% (inactive).

For COc1ccc(CCC(=O)Nc2ccc(Cl)c(S(=O)(=O)N3CCOCC3)c2)cc1OC, which activation is on record?
The activation was -5.06% (inactive).

Which activation does the source give for CCOC(=O)c1ccccc1NC(=O)CSc1nc2c(sc(=S)n2CC)c(=O)[nH]1 here?
The activation was 1.55% (inactive).

For CN1CCN(C(=O)c2ccc(-c3ccc(Br)cc3)o2)CC1, which activation is on record?
Its activation is 123% (active).

With O=C(Cc1ccc(Cl)cc1)NCc1nc(-c2ccccc2)no1 as the compound, how does the activation read?
Its activation is 14.2% (inactive).

With CCC(CO)Oc1cc(NCc2ccccc2)c2ncn(C3CCCC3)c2c1 (centres undefined) as the compound, how does the activation read?
Its activation is 9.77% (inactive).

Which activation does the source give for C1=C(CCNc2ncnc3c2cnn3-c2ccccc2)CCCC1 here?
The activation was 94.3% (active).

Which activation does the source give for COc1cccc(CNC(=O)CCCC(=O)Nc2cccc([N+](=O)[O-])c2)c1 here?
The activation was -21% (inactive).

Which activation does the source give for CC(=O)c1ccc(NC(=O)CSc2nc3ccccc3c(=O)n2CCCN2CCOCC2)cc1 here?
The activation was 14.6% (inactive).

Which activation does the source give for Cc1cccc(C)c1NC(=O)CNC(=O)c1ccc2c(c1)OCCO2 here?
The activation was 4.28% (inactive).

Which activation does the source give for FC(F)(F)c1ccc(-c2cccc3c2C2CC3CCN2Cc2ccccc2)cc1 (centres undefined) here?
The activation was -0.65% (inactive).

Which activation does the source give for CC(=O)c1cccc(NC(=O)Nc2ccc(C)cc2)c1 here?
Its activation is 104% (active).

For O=CN1CCN(C(=O)c2ccc(Br)o2)CC1, which activation is on record?
Its activation is -12.5% (inactive).

With Cc1cnc(C(=O)OCC(=O)N2CCc3ccccc32)cn1 as the compound, how does the activation read?
The activation was -0.372% (inactive).

Which activation does the source give for COc1cc(OC)cc(-c2cc3ccc(F)cc3cn2)c1 here?
Its activation is 111% (active).

With C=CCCC(=O)N1C[C@H]2CON(C)[C@H]2C[C@H]1c1cccc(Nc2ccccc2)c1 as the compound, how does the activation read?
The activation was 17.1% (inactive).

For Cc1ccccc1OCC(=O)Nc1ccc(N2CCN(C(=O)C(C)C)CC2)c(Cl)c1, which activation is on record?
Its activation is -59.2% (inactive).

For COc1ccc(OCc2cc(C(=O)NCC3(C)COC3)no2)c(Cl)c1, which activation is on record?
The activation was 37.2% (inactive).

For O=S(=O)(O)c1cc2onnc2c2ccccc12, which activation is on record?
The activation was -3.61% (inactive).

With C=CCOC(=O)N1CCC2CC1c1cc(-c3ccc(OC)cc3)ccc12 (centres undefined) as the compound, how does the activation read?
Its activation is -2.99% (inactive).

Which activation does the source give for Cc1cc(NC(=O)c2cc3ccccc3o2)no1 here?
The activation was -6.37% (inactive).

With CC(C=Cc1ccccc1)=NNS(=O)(=O)c1ccc([N+](=O)[O-])cc1 as the compound, how does the activation read?
The activation was -13.6% (inactive).

For O=C(O)c1ccc(Cn2cnc3c(=S)nc[nH]c32)cc1, which activation is on record?
Its activation is 6.13% (inactive).

With C=CC[C@@H](Cc1ccc(F)cc1)C(=O)OC[C@H]1CCCN1C(=O)[C@H](CC=C)CC(=O)N(CCO)Cc1ccccc1 as the compound, how does the activation read?
The activation was 12.6% (inactive).

Reference: PubChem BioAssay AID588334 (Broad Institute, 2011)
